Compound activity (PubChem)
A selection: hits, their analogues and other compounds. The true share with any hit is near 0.74%.
MazEF act: MazEF (E. coli) toxin RNase activation; AID 504720; P0AE70; FAM/BHQ RNA-DNA oligo cleavage fluorescence, 5 h; actives 0.32% (n = 350,000); activation, % at 20 µM; in the data active means activation above about 50%
FadD28 binding: M. tuberculosis FadD28 bisubstrate binding inhibition; inhibition, % at 12.5 µM; actives 0.22% (n = 360,000); FadD28 bisubstrate probe binding, fluorescence polarization; in the data active means inhibition above about 8.5%, passing the limit was not always enough
Rv3671c inh: inhibitors of M. tuberculosis serine protease Rv3671c; P9WHR9; inhibition, % at 5.96 µM; actives 0.048% (n = 320,000); AID 2606;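 further: extracellular domain of Rv3671c used as enzyme; 0% = enzyme with DMSO and 100% = no enzyme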
Vc quorum ag: quorum light induction in luxS cqsA deficient V. cholerae; V. cholerae BH1578 lux reporter, luminescence, 6 h; actives 0.16% (n = 350,000); activation, % at 18.7 µM; in the data active means activation mostly above about 9.7%, no sharp cut-off
UGM FP inh: blocks M. tuberculosis UGM enzyme; purified UGM, fluorescence polarization probe displacement; P9WIQ1; AID 504406; actives 0.06% (n = 320,000); inhibition, % at 10 µM; in the data active means inhibition above about 10%, passing the limit was not always enough
Target sequence (P9WIQ1 whole entry, looked up): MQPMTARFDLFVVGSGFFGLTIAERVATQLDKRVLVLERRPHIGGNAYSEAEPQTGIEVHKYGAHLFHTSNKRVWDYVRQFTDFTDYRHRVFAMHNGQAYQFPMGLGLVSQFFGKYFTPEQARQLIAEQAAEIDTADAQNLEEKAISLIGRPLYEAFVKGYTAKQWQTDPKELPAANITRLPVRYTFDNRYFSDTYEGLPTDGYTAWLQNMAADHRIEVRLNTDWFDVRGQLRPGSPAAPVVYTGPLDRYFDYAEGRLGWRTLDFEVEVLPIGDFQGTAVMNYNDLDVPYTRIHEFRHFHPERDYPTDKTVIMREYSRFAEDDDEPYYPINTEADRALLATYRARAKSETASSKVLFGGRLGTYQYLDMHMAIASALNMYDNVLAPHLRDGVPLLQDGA
Mtb betalactam: beta-lactam sensitization of Mtb H37Rv; inhibition, % at 25 µM; M. tuberculosis H37Rv growth with meropenem, percent inhibition; actives 0.27% (n = 330,000); AID 434955; call rule not given here;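 further: growth measured after seven days incubation then overnight dye step; 0% = bacteria only wells and 100% = bacteria with antibiotic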
Rv3671c cf: confirmation of M. tuberculosis Rv3671c protease inhibitors | inhibition, % at 5.96 µM | actives 40% (n = 140) | shares compounds with Rv3671c inh
Starred values were filed as active, the others as inactive; i = inactive; nt = not tested or not shown. Unless noted, no stated cut-off is given here; in the data, active means inhibition above about 38%; inactive means the rest.

SMILES	MazEF act	FadD28 binding	Rv3671c inh	Vc quorum ag	UGM FP inh	Mtb betalactam	others
COC(=O)Cn1cc(C=C2C(=O)N(C)C(=O)N(C)C2=O)c2ccccc21	195*	nt	-12	nt	14*	0
CCCCCCC(N)CC(=O)O (stereo not given)	5	0	nt	0	nt	nt
Cc1ccc(S(=O)(=O)NC(C(=O)N2CCN(S(=O)(=O)c3cccc(F)c3)CC2)C(C)C)cc1 (stereo not given)	0	0	nt	i	nt	nt
CC(C)c1ccc(N(CC(=O)NCc2ccco2)C(=O)CCC(=O)Nc2ccccn2)cc1	-4	0	9	0	1	-5
Cc1nc2cc(NC(=O)N3CCCCC3)ccc2n1C	-3	-2	2	0	0	-2
CC(C(=O)N1CCCCCC1)N(c1ccc(Cl)cc1)S(C)(=O)=O (stereo not given)	2	-2	3	-1	0	-4
O=C(O)CSCC(=O)N1CCN(c2nc3cc(Cl)ccc3s2)CC1	7	-4	-6	0	-2	-6
CC(=O)NC(c1ccccc1)c1nc(-c2cncnc2)cs1 (stereo not given)	nt	-1	nt	0	nt	nt
O=c1[nH]nc(CNc2ccc(O)cc2)c2ccccc12	444*	3	40*	-5	0	-3	Rv3671c cf=-7
Cn1c(/C(C#N)=C/c2ccc(-c3ccc(S(N)(=O)=O)cc3)o2)nc2ccccc21	-130	11*	47*	0	7	-1	Rv3671c cf=-4
CCN1C=C(Cc2ccc(F)cc2)C2=C(C1)C(c1ccc(F)cc1)C(C#N)=C(N)O2 (stereo not given)	77*	-4	9	-8	6	2
CCN1/C(=C/c2ccc3cc(C)ccc3[n+]2CC)Sc2ccc3sccc3c21	-42	-2	-29	-6	-3	100
Cc1ccc([C@H]2C[C@@H](O)[C@H](n3cc(-c4ccc(F)cc4)nn3)CN2C(=O)C2CCCCC2)cc1	7	-1	nt	0	nt	nt
CC1CC(C)CN(C(=O)COC(=O)c2ccc3ccccc3n2)C1 (stereo not given)	9	-3	-10	2	5	17
CN1CCCN(S(=O)(=O)c2ccc(O)c(C(=O)O)c2)CC1	3	nt	-1	2	2	-12
O=C(NCC1CCCO1)c1onc(CSc2ccc(Cl)cc2)c1C(=O)O (stereo not given)	-6	0	84*	-8	6	24	Rv3671c cf=0
O=C(Nc1sc(-c2ccccc2)cc1C(=O)O)c1ccccc1	-29	19*	13	0	0	85
Nc1ccc2nc(-c3ccc(-c4nc5ccc(N)cc5[nH]4)cc3)[nH]c2c1	-7	nt	39*	nt	4	-2	Rv3671c cf=50*
COc1ccc(-c2cc(C(F)(F)F)nc(S(=O)(=O)CCC(=O)N3CCOCC3)n2)cc1	9	1	60*	0	-1	47	Rv3671c cf=-7
Cc1c(C(=O)O)cccc1-n1c(C)cc(/C=N/Nc2ccc([N+](=O)[O-])cn2)c1C	-5	34*	7	-2	-1	45
CCOC(=O)C1CCN(C(=O)c2cc3c(OC)c(OC)c(OC)cc3[nH]2)CC1	-1	2	12	-8	1	-3
Cc1ccc(-n2c(SCC(=O)Nc3ccc4c5c(cccc35)CC4)nc(O)cc2=O)cc1	-1	-2	45*	2	2	3	Rv3671c cf=-8
Cc1cccc2c(=O)oc(-c3ccccc3Cl)nc12	-2	0	51*	-1	1	4	Rv3671c cf=72*
Cc1nn(Cc2ccccc2)c(C)c1NC(=O)c1ccc([N+](=O)[O-])cc1[N+](=O)[O-]	-4	-5	166*	i	-3	-1	Rv3671c cf=-7
O=C(COC(=O)/C=C/c1cccc(C(F)(F)F)c1)NC1CCCCCC1	-1	-2	-12	i	1	-7
SMILES	MazEF act	FadD28 binding	Rv3671c inh	Vc quorum ag	UGM FP inh	Mtb betalactam	others
C[C@H](NC(=O)C1CCN(S(=O)(=O)c2ccccc2)CC1)C(=O)NCc1ccc(Cl)cc1Cl	3	-2	-8	0	0	-3
Cc1nc2ccccc2n2c(O)c(CC(=O)O)cc12	-428	14*	53*	-1	0	8	Rv3671c cf=5
Cc1cc(NS(=O)(=O)c2ccc(Nc3nc(-c4sc(NC(=O)c5ccccc5)nc4C)cs3)cc2)no1	nt	nt	63*	nt	0	11	Rv3671c cf=50*
C/C(=N\Nc1ccc(Cl)c(C(=O)O)c1)c1ccc2c(c1)OCO2	-1	-3	7	0	-2	-3
N#CCCN(CCC#N)C(=O)C1c2ccccc2Oc2ccccc21	-13	11*	84*	i	73*	4	Rv3671c cf=-2
Cc1ccc(CNC(=O)c2cc(=O)c3ccccc3o2)cc1	6	-2	-9	-3	1	2
